Source: PubChem
Hits are enriched below; roughly 3.5% of the tested compounds scored in any of these assays.
TEAD-YAP block = TEAD-YAP interaction inhibition. HEK-TIYL cells, TEAD-Gal4/YAP UAS-luciferase luminescence. inhibition, % at 9.12 µM. actives 1.4% (n = 640,000); in the data active = inhibition above about 32%;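 also: 0% = median of test compound wells and 100% = reference inhibitor wells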
GPR151 activ = activators of human GPR151; actives 1% (n = 650,000); PathHunter beta-arrestin GPR151 cells, luminescence; activation, % at 11.2 µM; AID 1508602; Q8TDV0; in the data active = activation above about 4.9%;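 also: 0% = median of compound wells and 100% = cells with positive control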
Target sequence (Q8TDV0 whole entry, looked up): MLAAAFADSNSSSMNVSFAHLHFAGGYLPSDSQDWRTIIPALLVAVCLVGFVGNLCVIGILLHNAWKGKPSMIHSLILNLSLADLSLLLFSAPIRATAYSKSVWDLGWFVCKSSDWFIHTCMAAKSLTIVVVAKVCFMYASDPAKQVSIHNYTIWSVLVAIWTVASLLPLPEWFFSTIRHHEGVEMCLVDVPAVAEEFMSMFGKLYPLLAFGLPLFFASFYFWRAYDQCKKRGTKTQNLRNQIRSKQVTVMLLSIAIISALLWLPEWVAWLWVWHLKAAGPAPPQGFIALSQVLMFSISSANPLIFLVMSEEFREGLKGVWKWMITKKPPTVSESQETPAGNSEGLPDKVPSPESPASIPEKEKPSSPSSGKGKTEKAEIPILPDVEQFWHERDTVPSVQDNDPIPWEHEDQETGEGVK
FBW7 act = human FBW7 E3 ligase activation, primary screen | Q969H0 | normalized activity (activation), % at 26.1 µM | AlphaScreen FBW7–phospho-cyclin E peptide binding, activator screen | AID 1259310 | actives 0.13% (n = 650,000); in the data active = normalized activity above about 1.9%;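 also: purified mutant Fbw7 with reduced substrate affinity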
MITF primary = inhibitors of human MITF; inhibition, % at 2.6 µM; AlphaScreen MITF homodimerization, bead proximity signal; actives 0.91% (n = 650,000); in the data active = inhibition above about 50%;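 also: 0% = vehicle wells with protein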
Starred values were filed as active, the others as inactive; ! = not active in a repeat.

SMILES | TEAD-YAP block | GPR151 activ | FBW7 act | MITF primary
CCCn1nnc(NC(=O)c2ccc(C(C)(C)C)cc2)n1 | -75 | 1 | 0 | 12
COc1cc(C(=O)/C=C/Nc2ccccc2C(N)=O)cc(OC)c1OC | 38* | -1 | 1 | 6
COC(=O)c1cnn(C(=O)c2ccncc2)c1N | 0 | -2 | 0 | -3
CCN(C(=O)Cn1ncc2c1-c1cc(C)ccc1OC2)c1ccccc1F | -15 | 0 | 0 | -1
Cc1ccc(OCC(=O)Nc2cc(-c3nc4cc(C(C)C)ccc4o3)ccc2Cl)cc1 | 6 | -1 | 0 | -1
CCOc1ccc(C(=O)Nc2scc(-c3ccc(Cl)cc3)c2C(N)=O)cc1 | -12 | 0 | 1 | 29
COCCNC(=O)C1CCCN(S(=O)(=O)c2ccccc2)C1 (stereo not given) | 2 | 3 | 0 | -3
COc1cccc(CN2CCOCC2)c1 | 7 | 0 | 0 | -2
CCCCc1ccc2c(N)c(C(=O)Nc3ccc4c(c3)OCO4)sc2n1 | -62 | 0 | 0 | 1
Cc1c(C(=O)C(=O)N2CC=C(c3ccccc3)CC2)c2ccccc2n1C | 52* | -2 | 0 | -2
CN(C)c1cccc(Nc2nc(Nc3ccc(N4CCOCC4)cc3)c3ncn(-c4ccsc4)c3n2)c1 | 9 | 0 | 0 | 5
CCn1c2ccccc2c2cc(/C=N/Nc3ncnc(N)c3[N+](=O)[O-])ccc21 | 10 | 0 | 0 | 1
O=C(N1CCN(c2ccccn2)CC1)N1c2ccccc2Sc2ccccc21 | 51* | -1 | 1 | 0
Oc1ccc(CNc2ccc(Cl)cn2)c2cccnc12 | 54* | -1 | -1 | 31
CC1CCCCN1C(=O)Cn1c(=O)n(-c2ccccc2)c(=O)c2c3c(sc21)CCC3 (stereo not given) | 8 | 2 | 0 | 3
c1ccc(Nc2nc(Nc3ccc(N4CCOCC4)cc3)c3[nH]cnc3n2)nc1 | 10 | -1 | 0 | 5
C/C(Cn1nnc([N+](=O)[O-])n1)=N/NC(=O)COc1ccc(Cl)c(C)c1 | 0 | 1 | 0 | 15
Cc1ccc(-c2nc(N3CCN(c4ccccc4F)CC3)c3ccccc3n2)cc1 | 1 | 0 | 0 | 2
CCOC(=O)N1CCN(C(=O)Cn2nnnc2CN2CCCCCC2)CC1 | -2 | -1 | 0 | 2
c1ccc(-n2cnc3c(NC4CC4)nc(N4CCOCC4)nc32)cc1 | 52* | 1 | 0 | -1
COc1ccc(CC2(C)OC(c3cccs3)=NN2C(C)=O)cc1 (stereo not given) | 36* | 1 | 0 | 0
Cc1ccc(C)c(C(=O)COc2ncnc3sccc23)c1 | -9 | 0 | 0 | 0
Cc1nc2nc[nH]n2c(=O)c1NS(=O)(=O)c1ccc(F)cc1 | 2 | 0 | 0 | 43
COc1ccc2nc(N3CCC(NCC(C)C)CC3)nc(C)c2c1 | -5 | -2 | 0 | -35
N#C/C(=C\c1ccc(O)c(O)c1)C(=O)NCCCNC(=O)/C(C#N)=C/c1ccc(O)c(O)c1 | 1 | -1 | 0 | 96*
SMILES | TEAD-YAP block | GPR151 activ | FBW7 act | MITF primary
O=C(/C=C/c1ccc(F)cc1)Nc1ccccn1 | 57* | -8 | 0 | 11
Cc1ccccc1-n1c(SCC(=O)Nc2ccc(C(F)(F)F)cc2)nc2[nH]ncc2c1=O | 37* | 1 | 1 | 5
CCOc1ccc(S(=O)(=O)N2CCCc3ccccc32)c2cccnc12 | 48* | -1 | 0 | -9
Cc1cc(C)c(S(=O)(=O)NCc2ccncc2)c(C)c1 | 46* | 0 | 0 | -6
O=C(CSc1ncccc1C(=O)O)c1ccc2c(c1)OCCO2 | 34* | 0 | 0 | 0
O=C(O)CC1c2ccccc2CCN1S(=O)(=O)c1ccccc1 (stereo not given) | 11 | 1 | 0 | -1
Cc1ccc(C2C3=C(CC(C)(C)CC3=O)N(Cc3ccc(Cl)cc3)C3=C2C(=O)CC(C)(C)C3)cc1 | 1 | 0 | 0 | 6
COc1cc(/C=C(/C#N)C(=O)Nc2ccc(O)cc2)ccc1O | 47* | 1 | 0 | 17
COc1cc([N+](=O)[O-])ccc1N/C(N)=N/c1nc(C)cc(C)n1 | 57*! | 0 | 0 | -20
CC(C)(C)c1ccc(C2SCC(=O)N2c2ccccc2)cc1 (stereo not given) | 4 | -1 | 1 | -1
CCN(CC)C(=O)C1CCCN(c2nc(C)cc(Nc3ccc(NC(C)=O)cc3)n2)C1 (stereo not given) | 3 | 1 | 0 | 13
O=C(COc1ccc(F)cc1)Nc1ccc2c(c1)C(=O)NCCO2 | 42* | 1 | 0 | 9
Oc1ccc(CCNc2nc(Nc3ccccn3)nc3c2ncn3-c2ccsc2)cc1 | 46* | -1 | 0 | 12
CC(C)(C)c1ccc(C(=O)N/C(=C\c2ccc([N+](=O)[O-])cc2)C(=O)Nc2cccc(F)c2)cc1 | -8 | 3 | 0 | 7
COc1cc(/C=C2/C(=O)ON=C2c2ccccc2)ccc1O | -3 | 1 | 0 | 69*
CCNc1nc(NCC)nc(-n2nc(C)cc2C)n1 | 53* | 3 | 0 | -2
CCC(CO)Nc1ccc2ncc(-c3cncc(OC)c3)n2n1 (stereo not given) | 54* | 0 | 0 | 6
Cn1cccc1C(=O)NC(=O)COC(=O)c1cc(-c2ccco2)nc2ccccc12 | -4 | 3 | 0 | 77*
Oc1c(C(c2ccc(Cl)cc2)N2CCCCC2)ccc2cccnc12 (stereo not given) | 71* | -1 | -2 | 3
O=C(OC(c1ccccc1)c1nccc2ccccc12)c1ccccc1 (stereo not given) | 72* | 0 | 0 | 9
CCc1ccc2nc(N3CCC(C(=O)NC4CCCCC4)CC3)sc2c1 | 70* | -1 | 0 | 14
C/C1=C2N=C(/C=C3N=C(/C(C)=C4\NC(C(CC(N)=O)C4(C)CCC(=O)NCC(C)OP(=O)(O)OC4C(CO)OC(n5cnc6cc(C)c(C)cc65)C4O)C4(C)N=C1C(CCC(N)=O)C4(C)CC(N)=O)C(CCC(N)=O)C\3(C)C)C(CCC(N)=O)C/2(C)CC(N)=O (stereo not given) | 33* | -9 | 0 | -35
CCOc1ccc(-c2cc(=O)c3cc(O)ccc3o2)cc1 | 47* | -1 | 0 | 8
N#CC1=C(SCC(=O)Nc2cc(Cl)cc(Cl)c2)NC(=O)CC1c1cccs1 (stereo not given) | 43* | -1 | 0 | -7
COc1ccc(CNS(=O)(=O)c2ccc(C3CNC(=O)C3)cc2)cc1 (stereo not given) | 12 | 0 | 1 | 9
SMILES | TEAD-YAP block | GPR151 activ | FBW7 act | MITF primary
COc1cc(C(=S)N2CC(C)OC(C)C2)cc(OC)c1O (stereo not given) | 13 | -1 | 1 | 6
CCCNc1nc(-c2cccc(N)c2)nc2c1ncn2-c1ccsc1 | 53* | 0 | 0 | 19
CCN(CC)S(=O)(=O)c1ccc(NC(=O)CCc2ccccc2)cc1 | 4 | 2 | 0 | 1
CCN(CC)CCCn1c(-c2ccc(Br)cc2)cn2c3ccccc3nc12 | -3 | 2 | 2.2* | 20
Cc1cc(S(=O)(=O)N2CCCC(C(=O)c3ccc4c(c3)OCO4)C2)c(C)s1 (stereo not given) | 1 | -1 | 0 | 4
O=C(c1cc(-c2cccs2)[nH]n1)N1CCN(c2ccccc2F)CC1 | -10 | 0 | 0 | -12
CN(Cc1cc(Br)c(O)c2ncccc12)C1CCCCC1 | 87* | 2 | -1 | 79*
Nc1nc(NCc2cccnc2)cc(Nc2ccccc2)n1 | -12 | 0 | 0 | 2
